PfHsp40 yeast = restores yeast growth despite PfHsp40 toxicity; S. cerevisiae expressing PfHsp40, growth rescue, ATP luminescence; growth rescue, % at 12.5 µM; actives 0.68% (n = 340,000); in the data active = growth rescue above about 28%, passing the limit was not always enough;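 note: yeast W303a lacking pdr1 and pdr3 grown in galactose medium; growth measured after three days at 30 °C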
PrP 5UTR inh = inhibition of PrP 5' UTR reporter expression. cell-based PrP 5' UTR mRNA reporter, plate reader. inhibition, % (test concentration not listed). actives 0.35% (n = 340,000). AID 488862; in the data active = inhibition above about 52%; note: 0 = median of the neutral control wells
SSB-PriA inh = blocks PriA binding to SSB C-terminal tail; actives 0.6% (n = 430,000); AlphaScreen SSBct-PriA binding, biotinylated peptide; inhibition, % at 33 µM; AID 1272365; in the data active = inhibition mostly above about 37%, no sharp cut-off; inactive = mostly below about 20%;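 note: plate controls were negative control peptide for no effect and reference peptide for full effect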
PrPC TRFRET = reduces human prion protein on the cell surface; inhibition, % at 13.8 µM; cell surface PrPC, TR-FRET read-out; actives 0.43% (n = 370,000); P04156; AID 720596; in the data active = inhibition above about 24%; note: 0% = median of the test wells and 100% = reference compound wells
MazEF act = increases E. coli MazEF RNase cleavage of RNA. FAM/BHQ RNA-DNA oligo cleavage fluorescence, 5 h. actives 0.32% (n = 350,000). activation, % at 20 µM. P0AE70; in the data active = activation above about 50%
PrPC confirm = confirmation of inhibitors of cell surface human prion protein; shares compounds with PrPC TRFRET; inhibition, % at 13.8 µM; cell surface PrPC level, TR-FRET; actives 65% (n = 1,500); in the data active = inhibition above about 25%
LD9 cytotox = kills or reduces viability of LD9 cells in PrPc counter-screen; inhibition, % at 13.8 µM; LD9 cells cytotoxicity, luminescence viability; shares compounds with PrPC TRFRET; actives 29% (n = 1,500); AID 743201; in the data active = inhibition above about 9.5%
An asterisk follows results filed as active. Compounds with a hit are over-represented: about 1.8% of the library has one in this group of screens.

O=C(CSc1nnc(NC(=O)c2ccccc2F)s1)NCc1ccc(F)cc1 was read as PfHsp40 yeast 0, PrP 5UTR inh -33, SSB-PriA inh -16, PrPC TRFRET 35*, MazEF act 5, PrPC confirm 9 and LD9 cytotox -8.
Screening Clc1ccc2nc(-c3ccco3)c(Cc3ccsc3)n2c1 returned PrPC TRFRET -3.
`Cn1c(N)c(C(=O)COC(=O)c2ccc([N+](=O)[O-])o2)c(=O)n(C)c1=O` gave PfHsp40 yeast -1, PrP 5UTR inh -81, SSB-PriA inh -6, PrPC TRFRET -33 and MazEF act 8.
`O=C1NC(=O)/C(=C/c2cccc3ccccc23)S1` gave PfHsp40 yeast 11, PrP 5UTR inh -7, SSB-PriA inh 1, PrPC TRFRET 5 and MazEF act -5.
`CC1CN(C(=S)Nc2ccccc2C(F)(F)F)CC(C)O1` (centres undefined) gave PfHsp40 yeast 0, PrP 5UTR inh -33, SSB-PriA inh -7, PrPC TRFRET 2 and MazEF act 5.
For CNC(=O)C(=O)NCc1cccs1 the results were SSB-PriA inh -15.
`CN(C)c1ccc(/C=c2/c3ccccc3n3c2cc(-c2ccc(Cl)cc2)[n+]3C)cc1` gave SSB-PriA inh -9.
Screening CC1CC(C)C(=O)C(C(CC2CC(=O)NC(=O)C2)OC(=O)CC(=O)c2ccccc2)C1 (centres undefined) returned PfHsp40 yeast 0, PrP 5UTR inh 28, SSB-PriA inh -7, PrPC TRFRET 85*, MazEF act 0, PrPC confirm 95* and LD9 cytotox 31*.
COCCNC(=O)CSc1cc(-c2ccccc2)c2ccc(OC)cc2n1 was read as PfHsp40 yeast 0, PrP 5UTR inh 7, SSB-PriA inh 7, PrPC TRFRET 33*, MazEF act -9, PrPC confirm 37* and LD9 cytotox -6.
`COc1cc(C2Nc3ccccc3C(=O)N2c2ccccc2)c(Br)cc1OCC(=O)O` (centres undefined) gave PfHsp40 yeast -1, PrP 5UTR inh -12, SSB-PriA inh -9, PrPC TRFRET 26*, MazEF act -1, PrPC confirm 18 and LD9 cytotox -3.
Screening Fc1ccc(Nc2nc(N3CCOCC3)nc(N3CCOCC3)n2)cc1 returned PfHsp40 yeast 0, PrP 5UTR inh -11, SSB-PriA inh -1, PrPC TRFRET -2 and MazEF act 5.
`NC(N)=NS(=O)(=O)c1ccc(NC(=S)NC(=O)c2ccc3c(c2)OCO3)cc1` gave PfHsp40 yeast -1, PrP 5UTR inh -36, SSB-PriA inh -2, PrPC TRFRET 47*, MazEF act -39, PrPC confirm 56* and LD9 cytotox -9.
Cc1cc2ccccc2n1CCNC(=O)C1CCCC1 was read as PfHsp40 yeast -1, PrP 5UTR inh -28, SSB-PriA inh 24, PrPC TRFRET 40*, MazEF act 11, PrPC confirm 4 and LD9 cytotox 1.
For O=C(CCN1CCOCC1)NN=Cc1cc(Br)cc(Br)c1O the results were SSB-PriA inh 25.
Screening CN(CC(=O)Nc1cccc(S(=O)(=O)N2CCOCC2)c1)CC(=O)Nc1ccc(Cl)c(C(F)(F)F)c1 returned PfHsp40 yeast 0, PrP 5UTR inh -34, SSB-PriA inh 2, PrPC TRFRET 25*, MazEF act -8, PrPC confirm 22 and LD9 cytotox 3.
`Cc1cccc(NC(=O)CSc2ncnc3sc(C)c(C)c23)n1` gave PfHsp40 yeast 1, PrP 5UTR inh -4, SSB-PriA inh 7, PrPC TRFRET 27*, MazEF act -2, PrPC confirm 42* and LD9 cytotox -3.
CC(CNC(=O)c1cc(COc2ccc3ncccc3c2)on1)c1ccccc1 (centres undefined) was read as PfHsp40 yeast 9, PrP 5UTR inh -21, SSB-PriA inh -8, PrPC TRFRET 25*, MazEF act -3, PrPC confirm 22 and LD9 cytotox 17*.
NC(=N[N+](=O)[O-])N1CCN(C(=O)Oc2ccccc2)CC1 was read as SSB-PriA inh -1.
`COC(=O)c1c(NC(=O)CC(=O)Nc2sc3c(c2C(=O)OC)CCCCC3)sc2c1CCCCC2` gave SSB-PriA inh -8.
CC(=O)Nc1ccc(NC(=O)C(=O)NCC(c2ccco2)N2CCc3ccccc32)cc1 (centres undefined) was read as PfHsp40 yeast -1, PrP 5UTR inh -13, SSB-PriA inh -1, PrPC TRFRET 6 and MazEF act -3.
CC(C)OC(=O)CSc1nc(Cc2cccs2)nc2ccccc12 was read as PfHsp40 yeast 2, PrP 5UTR inh -5, SSB-PriA inh -4, PrPC TRFRET 37*, MazEF act 0, PrPC confirm 23 and LD9 cytotox -3.
COc1cccc2sc(Nc3nc(-c4ccncc4)cs3)nc12 was read as PfHsp40 yeast 0, PrP 5UTR inh 2, SSB-PriA inh 1, PrPC TRFRET 28*, MazEF act -5, PrPC confirm 18 and LD9 cytotox 27*.
For CCOC(=O)CSc1nnc(CNC(=O)c2ccc(OC)cc2)n1Cc1ccccc1 the results were PfHsp40 yeast -1, PrP 5UTR inh -22, SSB-PriA inh 3, PrPC TRFRET 5 and MazEF act 6.
For Cc1ccsc1S(=O)(=O)N1CCCC(CCC(=O)NCc2ccccc2F)C1 (centres undefined) the results were PfHsp40 yeast 0, PrP 5UTR inh -35, SSB-PriA inh -13, PrPC TRFRET -5 and MazEF act 6.
Screening NC(=O)COC(=O)c1ccc2noc(-c3ccccc3)c2c1 returned PfHsp40 yeast -1, PrP 5UTR inh -23, SSB-PriA inh -9, PrPC TRFRET 37*, MazEF act -2, PrPC confirm 30* and LD9 cytotox -8.
`C#CC[N+](C)(C)CC#Cc1ccc(C)cc1` gave PfHsp40 yeast -1, PrP 5UTR inh -32, SSB-PriA inh -7, PrPC TRFRET -2 and MazEF act 0.
Screening COc1cc(OC)cc(C(=O)N[C@H](C(=O)Nc2nc(-c3cc(OC)ccc3OC)cs2)C(C)C)c1 returned PfHsp40 yeast 0, PrP 5UTR inh -18, SSB-PriA inh 5, PrPC TRFRET 26*, MazEF act -15, PrPC confirm 30* and LD9 cytotox -8.
Cc1c(C)c(C)c(S(=O)(=O)NCCc2ccc3c(c2)CCCN3C)c(C)c1C was read as SSB-PriA inh 3.
O=C(Nc1ccnc(-c2cccnc2)n1)c1ccccc1Cl was read as PfHsp40 yeast 0, PrP 5UTR inh -10, SSB-PriA inh -4, PrPC TRFRET 0 and MazEF act 7.

Screens as filed in PubChem.
